From PubChem BioAssay AID430 (Sanford-Burnham Center for Chemical Genomics, 2006) come the findings set out here.

Structures are written as SMILES. Among all 63,000 compounds or so, about 1,100 (1.7%) were called active. Rule as the data show it: active = cytotoxicity above about 50%; inactive = the rest. Only a selection was taken, and actives are over-represented in it overall. Potency and affinity values are given separately.

A short description of this experiment: HPDE-C7 pancreatic duct cell viability loss – fluorescence, HTS (AID 430).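 Also: cells exposed to compound for 48 hours before viability readout; 0% = vehicle and 100% = reference cytotoxic drug.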 As to conditions: HPDE-C7 pancreatic duct cells viability, at 10 µM, hits give high values.
`CCc1nc(N2CCN(C(=O)c3ccccc3)CC2)c(C#N)c2c1COC(C)(C)C2`: the cytotoxicity was -1% (inactive). `Cc1ccc(S(=O)(=O)N(CC(=O)O)Cc2ccccc2)cc1`: the cytotoxicity is -7.6% (inactive). Consider `O=C(c1ccco1)N1CCN(c2nc(C(F)(F)F)nc3c2nnn3Cc2ccccc2)CC1`, for which the cytotoxicity is 11.6% (inactive). For `CCCn1c(NC(=O)c2cccc(S(=O)(=O)N3CCCC3)c2)nc2ccccc21`, the cytotoxicity was 61.9% (active).

Turning to `COc1ccc(-n2c(Cc3cccn3C)nnc2SCC(=O)Nc2ccccc2F)cc1`, the cytotoxicity is -11.2% (inactive). The result for `CC(C)CC(=O)Nc1cccc(-c2cn3ccsc3n2)c1` reads 2.6% (inactive).

Take `COc1cccc(S(=O)(=O)Nc2cccnc2)c1`: the cytotoxicity was -10.8% (inactive). Regarding `CCOC(=O)C1=C(N)n2c(s/c(=C\c3ccco3)c2=O)=C(C(=O)OC(C)C)C1c1ccco1` (stereo not given), the cytotoxicity was -11.9% (inactive). As for `CC(C)c1nc(N2CCN(C(=O)c3ccco3)CC2)c2c3c(sc2n1)CCCC3`, the cytotoxicity is -21.7% (inactive). Under `O=C(Nc1cccc(C(F)(F)F)c1)c1cccnc1N1CCN(CCO)CC1` stands -10.8% (inactive); under `CC(C)(C)C1CCc2c(sc(NC(=O)c3cc(C4CC4)on3)c2C#N)C1` (stereo not given), 30.3% (inactive); under `Cc1ccc(-c2noc(CCC(=O)NCCCN3CCN(c4cccc(Cl)c4)CC3)n2)cc1`, -6.5% (inactive). With `CSc1nc(NCc2ccco2)c2c3c(sc2n1)CN(C)CC3`, the cytotoxicity was -21.3% (inactive). The result for `O=C(Nc1ccc(O)cc1)c1ccc(C(=O)c2ccccc2)o1` reads -1.5% (inactive); that for `O=S(=O)(c1ccc(S(=O)(=O)N2CCCC2)cc1)N1CCCCCC1`, -7.3% (inactive). In the case of `CCn1ncc(C2=NOC(C(=O)Nc3cccnc3)C2)c1C` (stereo not given), the cytotoxicity was -4.8% (inactive). `COc1ccc(N2CCN(c3oc(COc4ccccc4)nc3C#N)CC2)cc1`: the cytotoxicity is -8.8% (inactive). Under `CC(=O)c1c(C)nc(-c2ccc3c(c2)OCO3)n1O` stands -6.2% (inactive); under `O=C(CC1SC(=Nc2ccccc2)N(CCCCO)C1=O)NCc1ccccc1` (stereo not given), -10.8% (inactive); under `O=C(COc1ccc(S(=O)(=O)NC2CCCCC2)cc1Cl)NCC1CCCO1` (stereo not given), -2.7% (inactive). Under `CCN1CCCC1CNC(=O)C1CCCN(S(=O)(=O)c2cccc3nsnc23)C1` (stereo not given) stands 61.7% (active); under `CCCn1c(SCC#N)nc2c(c1=O)C1(CCCC1)Cc1ccccc1-2`, 47.8% (inactive).

As to `COc1ccccc1NC(=O)c1ccc(-c2ccccc2F)o1`, the cytotoxicity was -0.2% (inactive). Take `O=C(Nc1ccc2oc(-c3cccnc3)nc2c1)c1cccnc1`: the cytotoxicity is 7.7% (inactive).

As for `Cc1ccc(SCCC(=O)NCC2CCCO2)cc1` (stereo not given), the cytotoxicity is -5.9% (inactive). Under `COC(=O)c1ccc(C(=O)OC)nc1` stands -18.5% (inactive); under `CCOc1ccc(C2N(c3cc(Cl)ccc3OC)C(=O)C3CCCN32)cc1OC` (stereo not given), -15.6% (inactive); under `CCOC(=O)c1[nH]c(C)c(C(=O)OCC)c1C`, -6% (inactive).

For the compound `O=C(NCc1ccco1)c1ccc(S(=O)(=O)N2CCCc3ccccc32)cc1`, the cytotoxicity is -2.8% (inactive). Under `CC1=CC(C)(C)N2C(=O)C3(C(C#N)=C(N)Oc4cc(O)ccc43)c3cccc1c32` (stereo not given) stands 68.4% (active). The result for `COc1ccc(C)cc1S(=O)(=O)NC1CCCC1` reads 8.4% (inactive); that for `CC(=O)c1cc2c(cc1NC(=O)c1cnc(C)cn1)OCO2`, 13.3% (inactive).

In the case of `Cc1cc(-c2csc(NC(=O)c3ccc(=O)n(C)n3)n2)c(C)n1CC1CCCO1` (stereo not given), the cytotoxicity is -8.1% (inactive). Under `Cc1cc(C)n(-c2nnc3n2N=C(c2ccccc2)CS3)n1` stands -0.3% (inactive); under `CCOC(=O)N1CCN(C(=O)c2cc(-c3ccc(OCC)cc3)nc3ccccc23)CC1`, 57.6% (active). The result for `Cc1nc(NC(=O)CSc2nc3cccnc3n2C2CCCCC2)sc1C` reads 9.2% (inactive). Under `COc1ccc(C2=CC(c3ccc(OC)c(OC)c3)n3nnnc3N2)c(OC)c1` (stereo not given) stands 14.7% (inactive); under `COc1cccc(-c2nnc(NC(=O)c3ccc(S(=O)(=O)N4CCOCC4)cc3)o2)c1`, 13.7% (inactive); under `CN1CCN(c2nc(-c3ccccc3)c3cc(Cl)ccc3n2)CC1`, 4.2% (inactive). For `O=C(c1cc(-c2cccs2)on1)N1CCc2ccccc2C1`, the cytotoxicity is 2.3% (inactive). The result for `COc1ccc(CNCC(=O)Nc2cc(C)nn2-c2nc(C)cc(C)n2)cc1OC` reads 52.9% (active); that for `C=CCn1c2ccccc2c2nnc(SCN3C(=O)c4ccccc4C3=O)nc21`, 21.1% (inactive); that for `COc1cc(CCC(=O)OCC(=O)Nc2ncc(Cl)cc2Cl)cc(OC)c1OC`, -7.2% (inactive). As to `CCOC(=O)Cc1csc(NC(=O)CSc2ncnc3c2cnn3-c2ccc(OC)cc2)n1`, the cytotoxicity was -6.9% (inactive). As for `O=C1c2[nH]nc(-c3ccccc3O)c2C(c2ccccc2)N1Cc1ccco1` (stereo not given), the cytotoxicity is 21.9% (inactive).

Turning to `CC(C)Cn1c(CN(Cc2ccccc2)Cc2ccccc2)nc2c1c(=O)n(C)c(=O)n2C`, the cytotoxicity is 51.7% (active). Under `N#Cc1cc2c(nc1SCC(=O)Nc1sc3c(c1C#N)CCC3)CCCCC2` stands 23.2% (inactive); under `Cc1ccccc1Cn1cc(NC(=O)c2noc3c2CC(C(C)(C)C)CC3)cn1` (stereo not given), 25.7% (inactive). Under `COc1cc(C2=NOC(C(=O)Nc3ccc(C)cc3)C2)cc(OC)c1OC` (stereo not given) stands -9.2% (inactive). Under `Cc1nc(Sc2nnnn2C)c2c3c(sc2n1)CCC3` stands 76.2% (active); under `COCCNc1ncnc2c1cnn2Cc1ccc(Cl)cc1`, 31.2% (inactive). On to `O=C(O)CCCC(=O)Nc1ccccc1Br`, for which the cytotoxicity is 5.7% (inactive). Under `O=C(CSc1nnc(-c2ccccc2Br)o1)N1CCN(C(=O)c2ccco2)CC1` stands -13.5% (inactive); under `CCOC(=O)C1=C(c2ccccc2)NC(SCC(=O)Nc2ccccc2C)=C(C#N)C1c1ccco1` (stereo not given), 32.9% (inactive).

As for `COc1cc2c(cc1OC)C(/C(C#N)=N\O)=NC(C)(C)C2`, the cytotoxicity is 13% (inactive). Turning to `O=C(O)COc1ccc2nsnc2c1Cl`, the cytotoxicity was -25.1% (inactive).

For the compound `CCOc1ccc(C2=Nn3c(nnc3-c3ccc(OC)cc3)SC2)cc1`, the cytotoxicity is 45.9% (inactive).

On to `O=C(c1ccco1)N1CCN(C(=O)N2c3ccccc3Sc3ccccc32)CC1`, for which the cytotoxicity was 73.2% (active). The result for `COc1ccc(CNC(=O)C2COc3ccccc3O2)c(OC)c1` (stereo not given) reads -4.4% (inactive). Take `O=C(NCCc1ccccc1)C1CCCN1C(=O)Nc1ccc(F)cc1` (stereo not given): the cytotoxicity is -11.3% (inactive).

Take `COC(=O)C1=C(N)OC2=C(C(=O)CC(C)(C)C2)C1c1ccoc1` (stereo not given): the cytotoxicity is -0.4% (inactive).

With `CC(=O)NC(c1ccco1)c1ccc2cccnc2c1O` (stereo not given), the cytotoxicity is 31.1% (inactive).

Take `Cc1cccc(OCc2nnc(SCC(=O)N(C(C)C)C(C)C)n2Cc2ccco2)c1C`: the cytotoxicity was -16% (inactive).

`CCCCNC(=O)NCC(=O)Nc1ccc(F)c(F)c1`: the cytotoxicity is -4% (inactive). `COc1ccc(OC)c(NS(=O)(=O)c2ccc(N3CCCC3=O)cc2)c1`: the cytotoxicity is 75.9% (active). In the case of `CCc1cc2c(N3CCCCC3)ncnc2s1`, the cytotoxicity was -21.8% (inactive).

In the case of `O=c1[nH]c2ccc(S(=O)(=O)N3CCCCC3)cc2[nH]1`, the cytotoxicity was -1.4% (inactive).

Take `CCCCOC(=O)c1[nH]c2c(c1C)C(=O)CC(c1cc(OC)c(OC)c(OC)c1)C2` (stereo not given): the cytotoxicity is -7.3% (inactive).

Turning to `O=C(c1cc(S(=O)(=O)N2CCOCC2)ccc1F)N1CCN(Cc2ccccc2)CC1`, the cytotoxicity is -2.7% (inactive).

Consider `O=C1Cc2ccccc2C(=O)N1CCc1ccccc1`, for which the cytotoxicity was -14.2% (inactive). Take `Cc1noc(C)c1CSc1nc2ccccc2nc1NS(=O)(=O)c1ccc(Cl)cc1`: the cytotoxicity is 81.1% (active). On to `CCc1ccc(S(=O)(=O)NCc2csc(-c3cccnc3)n2)s1`, for which the cytotoxicity was -5% (inactive). With `CSc1cccc(NC(=O)CSc2nc3ccccc3o2)c1`, the cytotoxicity is -17.5% (inactive).

Take `CSc1nc(C2CC2)cc(-c2cccs2)c1C#N`: the cytotoxicity was 63.4% (active). Under `O=C(O)CC1C(=O)NCCN1C/C=C/c1ccccc1` (stereo not given) stands -5.3% (inactive); under `CCCc1cc(C(N)=O)c(NC(=O)C2CCCO2)s1` (stereo not given), -5.1% (inactive); under `CC1CC(C)CN(C(=O)c2cn(C)c3ccc(S(=O)(=O)N(C)C)cc3c2=O)C1` (stereo not given), 0.8% (inactive). Consider `CCOC(=O)CNc1ncnc2nc[nH]c12`, for which the cytotoxicity is -3.5% (inactive).

In the case of `CC(C)CC(=O)Nc1ccc(F)c(Cl)c1`, the cytotoxicity is -0.2% (inactive). The result for `Cc1nc(NC(=O)C2CC2)sc1C(=O)N1CCCCC1` reads 11.8% (inactive); that for `Cc1cnc(NC(=O)CCCSc2nc3ccccc3s2)s1`, -1.8% (inactive); that for `CN(C(=O)c1cccc(C#N)c1)c1nnc(-c2ccccn2)s1`, -2% (inactive). Take `CCOC(=O)CSc1nnc2n(Cc3ccccc3)c(=O)c3c4c(sc3n12)CCC4`: the cytotoxicity was 22.6% (inactive). The result for `O=C(Cc1ccc(-c2ccccc2)cc1)NCCN1CCOCC1` reads -11.8% (inactive); that for `COc1ccc(CNC(=O)C2CC(c3cccc(OC)c3)=NO2)cc1` (stereo not given), 36% (inactive).

For the compound `N=c1c(C(=O)NCc2ccccc2)cc2c(=O)n3ccccc3nc2n1Cc1ccco1`, the cytotoxicity was 1.8% (inactive). For `Cc1ccnc(NS(=O)(=O)c2ccc(NS(=O)(=O)Cc3ccccc3)cc2)n1`, the cytotoxicity is -21.7% (inactive). Under `C=CCn1c(C)cc(C(=O)CSc2nnc(Cc3ccccc3)o2)c1C` stands -20.7% (inactive); under `COCCN1CSC(=S)N(Cc2ccco2)C1`, 50.6% (active); under `O=C(CCn1c(=O)oc2ccccc21)N1CCN(c2ccccc2F)CC1`, 1.4% (inactive). With `CCOc1ccccc1NC(=O)CN(c1ccc(OC)cc1)S(=O)(=O)c1c(C)noc1C`, the cytotoxicity is 66.8% (active). Under `CCOC(=O)C1CCN(C(=O)CN(Cc2ccc(Cl)cc2)S(C)(=O)=O)CC1` stands -1% (inactive); under `COc1cc(C2C3=C(Nc4ncnn42)c2ccccc2CC3)cc(OC)c1OC` (stereo not given), 73.5% (active); under `COCc1nc(-c2cc(OC)c(OC)c(OC)c2)no1`, -19% (inactive). Under `COc1ccccc1Oc1cc(C#N)c(C#N)cc1-n1nnc2ccccc21` stands -8.8% (inactive).
